Assay outcomes from PubChem BioAssay.
DRD3 agonist: D3 dopamine receptor (human) agonism. P35462. D3R DiscoveRx beta-arrestin cells, luminescence, 90 min. max activation, %. 410,000 compounds, 0.58% hits. AID 652048; in the data active = max activation above about 30%; also: 0% is about no effect
Target sequence (P35462 whole entry, looked up): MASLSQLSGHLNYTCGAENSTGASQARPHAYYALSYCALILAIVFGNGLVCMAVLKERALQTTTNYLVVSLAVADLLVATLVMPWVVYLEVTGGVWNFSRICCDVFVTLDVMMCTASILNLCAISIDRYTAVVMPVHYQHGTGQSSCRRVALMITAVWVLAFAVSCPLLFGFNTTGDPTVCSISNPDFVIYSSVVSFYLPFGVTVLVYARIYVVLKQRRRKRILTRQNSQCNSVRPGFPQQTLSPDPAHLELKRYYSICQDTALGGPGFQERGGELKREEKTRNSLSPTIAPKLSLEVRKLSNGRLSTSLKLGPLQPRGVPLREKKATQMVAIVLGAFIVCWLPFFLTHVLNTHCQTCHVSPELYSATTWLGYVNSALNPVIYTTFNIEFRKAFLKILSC
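Agonist-mode cell screen: cells plated at 1500/well and incubated overnight at 37 °C, then exposed to library compounds for 90 min at 37 °C. Detection reagent was added for 30–60 min at room temperature, and luminescence was read.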
DRD3 antagonist: blocks the human D3 dopamine receptor; max response, negative = inhibition, %; AID 652054; D3R cells, DiscoveRx beta-arrestin luminescence, antagonist mode; hits give low values; 360,000 compounds, 2.5% hits; P35462; in the data active = max response below about -50%; inconclusive = no clear call, values can overlap the other calls; also: % is scaled to controls: 0 for no effect and ±100 for the full control effect
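Cells plated overnight at 1500 cells/well, then exposed to library compounds with dopamine controls for 90 minutes at 37 degrees C. DiscoveRx reagent added for 30–60 minutes at room temperature; luminescence read, quantitative HTS format.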
HepG2 viability: kills HepG2 cells in TGF-b inhibitor counter-screen; Potency, µM (titrated, usually from 46.1 µM), for inactives: top-dose activity change, negative = cytotoxicity, hits mostly cytotoxic; HepG2 CAGA-GFP viability, ATP luminescence, 18 h; 410,000 compounds, 0.76% hits; also: potency is read from the fitted curve at half-maximal effect
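CellTiter-Glo luminescence gave cytotoxicity after 18 hours at 37 degrees C. The cells were HepG2 CAGA-GFP in 1% FBS DMEM, stimulated with 500 pg/mL TGF-beta after compound addition. %Activity was normalised to no-cell wells (complete cell-killing) and DMSO (no toxicity), and curves were fitted and classified.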
ATXN viability: viability counter-screen for ATXN expression inhibitors | S2 cells (HEK-293 line with an ATXN2-luciferase reporter) viability, CellTiter-Fluor protease fluorescence, 24 h | Potency, µM (highest dose often 56.7 µM), usual class: cytotoxic | 400,000 compounds, 0.49% hits; also: potency is read from the fitted curve at half-maximal effect; nearly all actives have a fitted effect of over 40% in size
TGFb inhibitor: blocks TGF-b signaling. HepG2 CAGA-GFP TGF-b/SMAD3 reporter, GFP fluorescence, 18 h; TGF-beta stimulated, 500 pg/mL final. 410,000 compounds, 1.2% hits. Potency, µM (series often up to 46.1 µM), for the others: at the top dose activity, negative = inhibition, usual class: inhibitors. AID 588855; also: potency is read from the fitted curve at half-maximal effect; % is scaled to controls: 0 for no effect and ±100 for the full control effect; nearly all actives have a fitted effect of over 65% in size
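HEPG2 CAGA-GFP cells (1000/well, DMEM with 1% FBS) were pre-incubated 2 h at 37 degrees C, given compound by pin tool, then stimulated with TGF-beta at 500 pg/mL final for 18 h before per-cell GFP fluorescence imaging.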
ATXN2 expr inh: inhibitors of ATXN2 expression; HEK-293 ATXN2-luciferase reporter, luminescence, 24 h; Potency, µM (titrated, usually from 57 µM), for the others: at the highest dose activity change, negative = inhibition, most hits filed as inhibitors; 360,000 compounds, 0.72% hits; AID 1745845; also: potency is read from the fitted curve at half-maximal effect; % is scaled to controls: 0 for no effect and ±100 for the full control effect; nearly all actives have a fitted effect of over 55% in size
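ATXN2-luciferase reporter cells (luciferase flanked by upstream and downstream ATXN2 gene portions) were treated 24 h at 37 °C with compounds at up to 57 uM. SteadyGlo luminescence gave expression; GF-AFC fluorescence gave viability.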
An asterisk follows results filed as active; i = inactive; ? = inconclusive; . = no result given; ! = repeats disagree. This is a sample that favours compounds with a hit; in the whole collection about 4.7% have one here. Unless noted, calls follow the shape of the dose curve; as a rule, active = well fitted curve in the direction sought with a large enough effect; inconclusive = small, poorly fitted or top-dose-only effect, or another doubt; inactive = no such curve, though single readings can be large; an effect the other way counts as inactive or inconclusive.

SMILES | DRD3 agonist | DRD3 antagonist | HepG2 viability | ATXN viability | TGFb inhibitor | ATXN2 expr inh
CCOC(=O)c1ccc(S(=O)(=O)N2CCN(CC(=O)NC(=O)NC(C)(C)C)CC2)cc1 | 3 | -71* | -13% | i | 2% | 7%
COc1ccccc1-c1nc(C#N)c(N2CCc3ccccc3C2)o1 | 30 | 11 | 6% | i | 12% | 0%
Cc1ccc(OCC(=O)Nc2cc(-c3nc4cc(Cl)ccc4o3)ccc2C)c(C)c1 | . | . | 6% | . | -5% | .
CC(C)c1ccc(NS(=O)(=O)c2ccc3nc(-c4ccccc4)[nH]c3c2)cc1 | 3 | . | -97% | ? | ? | ?
O=C1NC(=O)C(Cc2ccccc2F)(C2CCN(Cc3cccn3-c3cccnc3)CC2)N1 (stereo unspecified) | . | . | . | i | . | .
CN1CCN(c2ncccc2S(=O)(=O)N2CCCCC2)CC1 | -15 | -67* | 4% | i | -13% | 3%
CC(C)(CN1CCN(Cc2ccccc2)CC1)NS(=O)(=O)c1ccccc1 | -20 | -52* | -30% | i | -33% | -18%
CCc1ccc(NC2=CC(=O)C(=O)c3ccccc32)cc1 | -9 | 0 | 2.8µM* | ? | 2µM* | ?
COc1cc(C#Cc2c(-c3cncn3C)n(C)c3ccc(-c4ccc(OC)c(OC)c4)cc23)cc(OC)c1 | 70* | 105 | -17% | i | -23% | ?
C[C@@H]1[C@@H](Sc2ccccc2)CC(=O)O[C@@H]1c1ccc(-c2ccccc2)cc1 | 12 | 4 | 11µM* | 22µM* | ? | 18µM*
Cc1noc2ncnc(Sc3ccc(Cl)cc3)c12 | -10 | -5 | 14µM* | ? | ? | -20%
COc1cccc(NC(=O)N2CCN(c3nc(-c4cccc(OC)c4)cs3)CC2)c1 | 2 | 20 | -36% | 14µM* | ? | .
CCOC(=O)c1cnc2c(Cl)c(Cl)ccc2c1Nc1ccc(N(C)C)cc1 | -13 | . | -2% | i | 24% | 1%
COC(=O)/C=C1/S/C(=N/NC(=O)c2ccccc2)NC1=O | 4 | -8 | -42% | i | 10% | 2%
CCOC(=O)CSc1cccc2cccnc12 | -10 | ? | 8.9µM* | ? | ? | 20µM*
CCOC(=O)C1=C(Cc2ccc(Cl)cc2)C(=O)c2ccccc2C1=O | -20 | -76* | 11µM* | . | ? | 20µM*
CC1=C(C(=O)N2CCCCCC2)CC(CC(=O)NCC2CCCCC2)C(=O)N1Cc1ccccc1 (stereo unspecified) | -5 | 0 | 8% | ? | -28% | -5%
Cc1oc(-c2ccc(Cl)cc2)cc1C(=O)NC1CCN(Cc2ccccc2)CC1 | -9 | -65* | -45% | i | -19% | -36%
CCc1nnc(NC(=O)c2nc(S(=O)(=O)Cc3ccccc3)ncc2Cl)s1 | -9 | 0 | -95% | ? | ? | ?
COc1cc(/C=C/C(=O)N2C(=O)c3cccc(N)c3C2=O)cc(OC)c1OC | -10 | -82* | -13% | . | 3% | ?
Nc1nc2c(s1)CCc1c-2cnn1-c1ccccc1 | 2 | 10 | -121% | ? | 18µM* | .
COCc1ccc(CN2CCCC(CCC(=O)NCc3cccc(OC)c3)C2)o1 (stereo unspecified) | 6 | -10 | -1% | i | 2% | -7%
Fc1cc(F)cc(Nc2nc(Cl)nc(NC3CCCC3)n2)c1 | . | . | -60% | 25µM* | ? | ?
CCCCn1cc2c(c1-c1ccccc1Br)c(=O)n(C)c(=O)n2C | 3 | . | -17% | ? | -7% | -21%
CCS(=O)(=O)Nc1cc(C(=O)N[C@H]2CCCCNC2=O)c2c(c1)nc(-c1ccccc1)n2C | . | . | . | i | . | .
COC(=O)C(NS(=O)(=O)c1ccc(NC(C)=O)cc1)C(C)C (stereo unspecified) | -34 | -74* | 0% | i | -19% | -2%
COc1ccc(-c2nc3c4ccccc4ccn3c2CN2CCCCC2)cc1 | -14 | -23 | -33% | ? | -21% | -8%
CC(C)N(CCCNC(=O)c1ccc(CS(=O)(=O)c2c(Cl)cccc2Cl)o1)Cc1ccccc1 | -14 | -56* | -1% | i | 3% | 8%
